For some assays here: Results with a measured potency or affinity are listed apart. Active and inactive are the calls of the source. Unless noted, no rule for the calls is given here.
What was measured:
[1] = antimalarial activity against Dd2 strain (AID 2302;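 active = growth inhibition above 50% at the single 2 µM test dose, taken to imply half-maximal potency below 2 µM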;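 also: 0% = DMSO untreated growth and 100% = chloroquine plus artemisinin killed control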); conditions: P. falciparum Dd2 in RBCs, LDH growth readout, 72 h; at 2 µM; active compounds read high
[2] = human hepatoma cell viability loss – ATP luminescence, cytotoxicity control for P. falciparum antimalarial project, primary screen (AID 2303;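 active = inhibition above 50%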;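 also: 0% = DMSO wells and 100% = digitonin-killed cells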); conditions: HepG2 viability, 24-48 h, at 10 µM, active compounds read high
[3] = biological target: L-lactate dehydrogenase (Plasmodium falciparum (isolate CDC / Honduras)) (UniProt Q27743); assay: PfLDH activity inhibition – cell lysate, 3D7 strain, counter-screen for P. falciparum growth inhibition project (AID 2304);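 also: 0% = vehicle and 100% = reference inhibitor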; conditions: P. falciparum 3D7 crude extract, LDH APAD/NBT absorbance; at 2 µM; active compounds read high
L-lactate dehydrogenase (Plasmodium falciparum (isolate CDC / Honduras)), sequence (Q27743 whole entry, looked up): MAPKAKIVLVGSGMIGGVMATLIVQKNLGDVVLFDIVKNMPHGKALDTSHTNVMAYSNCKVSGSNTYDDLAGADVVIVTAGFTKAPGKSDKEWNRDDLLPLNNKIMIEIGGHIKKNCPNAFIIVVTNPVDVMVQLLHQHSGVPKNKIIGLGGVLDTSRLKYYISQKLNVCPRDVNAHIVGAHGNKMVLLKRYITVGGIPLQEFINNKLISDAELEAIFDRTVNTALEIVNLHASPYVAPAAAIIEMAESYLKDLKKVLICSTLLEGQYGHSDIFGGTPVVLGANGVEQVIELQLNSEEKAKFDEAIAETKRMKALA

[4] = inhibition of 3D7 malaria parasite growth – strain 3D7 (AID 2306);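 also: 0% = DMSO wells and 100% = chloroquine plus artemisinin control wells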; conditions: P. falciparum 3D7 erythrocytic growth, LDH absorbance, 72 h; at 2 µM; active compounds read high
[5] = biological target: Calcium-dependent protein kinase 1 (Plasmodium falciparum (isolate 3D7)) (UniProt P62344); assay: PfCDPK1 kinase inhibitors, biochemical, TCAMS library (AID 1159585; cut-off not given, nearly all actives have IC50 up to about 0.98 µM;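 also: inhibitors leave more ATP so luminescence rises with inhibition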); conditions: recombinant PfCDPK1, Kinase-Glo ATP depletion luminescence
Calcium-dependent protein kinase 1 (Plasmodium falciparum (isolate 3D7)), sequence (P62344 whole entry, looked up): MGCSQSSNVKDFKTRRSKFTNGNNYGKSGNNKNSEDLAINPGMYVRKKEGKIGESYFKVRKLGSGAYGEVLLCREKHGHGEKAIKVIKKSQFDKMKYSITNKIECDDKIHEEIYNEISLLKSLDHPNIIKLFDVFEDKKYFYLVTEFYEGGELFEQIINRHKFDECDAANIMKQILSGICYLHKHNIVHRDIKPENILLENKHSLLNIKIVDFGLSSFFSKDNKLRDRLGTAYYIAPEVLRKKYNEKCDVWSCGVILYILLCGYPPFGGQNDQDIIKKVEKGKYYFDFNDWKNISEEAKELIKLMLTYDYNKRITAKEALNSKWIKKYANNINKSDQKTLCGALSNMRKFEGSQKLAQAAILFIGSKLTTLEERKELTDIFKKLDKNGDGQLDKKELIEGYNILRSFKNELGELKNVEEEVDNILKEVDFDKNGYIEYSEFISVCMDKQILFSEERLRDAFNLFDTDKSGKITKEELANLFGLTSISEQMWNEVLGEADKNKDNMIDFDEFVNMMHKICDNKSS

[6] = biological target: Plasmodium falciparum protein kinase 6 (PK6, PF3D7_1337100) (UniProt Q8IDW1); assay: PfPK6 kinase inhibitors, biochemical, TCAMS library (AID 1159586); conditions: recombinant PfPK6, Kinase-Glo ATP depletion luminescence
Plasmodium falciparum protein kinase 6 (PK6, PF3D7_1337100), sequence (Q8IDW1 1-305): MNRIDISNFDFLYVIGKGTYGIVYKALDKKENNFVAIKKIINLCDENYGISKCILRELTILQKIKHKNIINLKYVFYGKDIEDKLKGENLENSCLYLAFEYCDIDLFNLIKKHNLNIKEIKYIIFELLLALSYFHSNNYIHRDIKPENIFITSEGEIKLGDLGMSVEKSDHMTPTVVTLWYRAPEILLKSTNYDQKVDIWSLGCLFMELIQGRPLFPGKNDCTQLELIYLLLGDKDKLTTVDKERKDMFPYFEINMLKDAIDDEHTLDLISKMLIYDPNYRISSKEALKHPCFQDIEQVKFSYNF

[7] = biological target: Protein kinase 7 (PK7), Plasmodium falciparum 3D7 (PF3D7_0213400) (UniProt Q7YTF7); assay: inhibition of Plasmodium PK7 catalytic activity – biochemical, TCAMS antimalarial set, Kinase-Glo luminescence (AID 1159587); conditions: recombinant PfPK7, Kinase-Glo ATP depletion luminescence
Protein kinase 7 (PK7), Plasmodium falciparum 3D7 (PF3D7_0213400), sequence (Q7YTF7 1-343): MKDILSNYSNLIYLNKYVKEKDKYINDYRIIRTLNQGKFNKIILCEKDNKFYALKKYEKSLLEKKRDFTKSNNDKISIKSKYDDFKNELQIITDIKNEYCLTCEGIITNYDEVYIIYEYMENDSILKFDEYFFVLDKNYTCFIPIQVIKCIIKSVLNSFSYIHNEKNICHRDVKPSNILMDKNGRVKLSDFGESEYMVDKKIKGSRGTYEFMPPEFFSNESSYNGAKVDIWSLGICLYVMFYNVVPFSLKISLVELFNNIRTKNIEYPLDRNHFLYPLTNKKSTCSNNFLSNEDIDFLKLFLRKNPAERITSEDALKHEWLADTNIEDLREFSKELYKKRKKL

[8] = biological target: Calcium-dependent protein kinase 4 (Plasmodium falciparum (isolate 3D7)) (UniProt Q8IBS5); assay: PfCDPK4 kinase inhibitors, biochemical, TCAMS library (AID 1159588; cut-off not given, nearly all actives have IC50 up to about 0.91 µM); conditions: recombinant PfCDPK4, Kinase-Glo ATP depletion luminescence
Calcium-dependent protein kinase 4 (Plasmodium falciparum (isolate 3D7)), sequence (Q8IBS5 whole entry, looked up): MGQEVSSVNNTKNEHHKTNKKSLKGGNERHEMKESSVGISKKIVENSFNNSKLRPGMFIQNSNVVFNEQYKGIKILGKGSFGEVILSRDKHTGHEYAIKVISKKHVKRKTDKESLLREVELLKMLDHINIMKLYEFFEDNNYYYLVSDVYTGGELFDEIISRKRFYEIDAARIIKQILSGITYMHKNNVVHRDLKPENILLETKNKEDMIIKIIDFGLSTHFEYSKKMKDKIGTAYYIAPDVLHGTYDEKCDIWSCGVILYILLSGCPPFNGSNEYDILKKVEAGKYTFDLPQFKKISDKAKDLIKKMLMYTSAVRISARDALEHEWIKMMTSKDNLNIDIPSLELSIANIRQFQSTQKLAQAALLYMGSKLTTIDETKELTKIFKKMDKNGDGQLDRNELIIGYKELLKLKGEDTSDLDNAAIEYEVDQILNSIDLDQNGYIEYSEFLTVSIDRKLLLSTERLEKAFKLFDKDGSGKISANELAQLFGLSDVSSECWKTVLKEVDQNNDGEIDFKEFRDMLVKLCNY

CO/C(=C\C=C\c1cc2cc(Cl)c(Cl)cc2[nH]1)C(=O)Nc1ccc(NCCN(C)C)nc1
inactive: inhibition [2] 27% | inhibition [3] -1% | outcome [5] | outcome [6] | outcome [7] | outcome [8]
active: growth inhibition [1] 56% | growth inhibition [4] 93%

c1ccc(C(c2cccs2)N2CCN(Cc3ccc(OCCCN4CCCCC4)cc3)CC2)cc1 (stereo not given)
active: growth inhibition [4] 91%
inactive: growth inhibition [1] 14% | inhibition [2] 41% | inhibition [3] 2% | outcome [5] | outcome [6] | outcome [7] | outcome [8]

COc1cc2nc(N3CCC(c4ccccc4)CC3)nc(NCc3ccc(=O)[nH]c3)c2cc1OC
inactive: inhibition [2] 12% | inhibition [3] 0% | outcome [5] | outcome [6] | outcome [7] | outcome [8]
active: growth inhibition [1] 58% | growth inhibition [4] 100%

CC(=O)c1ccc(N2CCN(CCC3(c4ccc(Cl)c(Cl)c4)COCN(C(=O)c4ccccc4)C3)CC2)cc1 (stereo not given)
active: growth inhibition [1] 95% | growth inhibition [4] 88%
inactive: inhibition [2] 12% | inhibition [3] 5% | outcome [5] | outcome [6] | outcome [7] | outcome [8]

CCN(CC)CCCN(C(=O)Nc1ccc(C#N)cc1)c1nc(-c2ccc(F)cc2)cs1
inactive: inhibition [2] 36% | inhibition [3] 0% | outcome [5] | outcome [6] | outcome [7] | outcome [8]
active: growth inhibition [1] 68% | growth inhibition [4] 99%

CCCC(=O)c1cnc2c(OCCCc3cnc[nH]3)cccc2c1Nc1c(C)cccc1C
inactive: growth inhibition [1] 14% | inhibition [2] 20% | inhibition [3] 3% | outcome [5] | outcome [6] | outcome [7] | outcome [8]
active: growth inhibition [4] 98%

Cc1cccc2[nH]c(-c3cccc(-c4cccc(NC(=O)Nc5ccccc5)c4)c3)nc12
active: growth inhibition [1] 64% | growth inhibition [4] 101%
inactive: inhibition [2] 8% | inhibition [3] -6% | outcome [5] | outcome [6] | outcome [7] | outcome [8]

COc1ccc(NC(=O)[C@H](Cc2ccccc2)Nc2cc(C)nc(NCCc3cccnc3)n2)cc1
active: growth inhibition [4] 98%
inactive: growth inhibition [1] 5% | inhibition [2] 11% | inhibition [3] -4% | outcome [5] | outcome [6] | outcome [7] | outcome [8]

O=C(Nc1ccc(OC2CCN(Cc3ccc(F)cc3)CC2)c(Cl)c1)c1cccs1
active: growth inhibition [1] 96% | growth inhibition [4] 95%
inactive: inhibition [2] 7% | inhibition [3] -1% | outcome [5] | outcome [6] | outcome [7] | outcome [8]

CCN(CCCN1CCCCC1)c1cc(C)nc(Nc2ccc(Br)cc2F)n1
active: growth inhibition [4] 95%
inactive: growth inhibition [1] 24% | inhibition [2] 32% | inhibition [3] -6% | outcome [5] | outcome [6] | outcome [7] | outcome [8]

CC(C)NC[C@@H](O)[C@H](Cc1ccccc1)NC(=O)c1cc2c3c(c1)c(C(C)C)cn3CCS(=O)(=O)N2C
active: growth inhibition [1] 99% | growth inhibition [4] 98%
inactive: inhibition [2] 5% | inhibition [3] -3% | outcome [5] | outcome [6] | outcome [7] | outcome [8]

CN(Cc1ccc(-c2ccc(C(F)(F)F)cc2)cc1)C(=O)Cn1c(CCc2cccc(F)c2F)nc(=O)c2ccc(N3CCN(CCN4CCCCC4)CC3)nc21
inactive: inhibition [3] 5% | outcome [5] | outcome [6] | outcome [7] | outcome [8]
active: growth inhibition [1] 100% | inhibition [2] 100% | growth inhibition [4] 101%

O=C(Nc1ccc2c(c1)OCO2)c1cc(-c2cccnc2)cnc1NCc1ccc2c(c1)OCO2
active: growth inhibition [4] 87%
inactive: growth inhibition [1] 1% | inhibition [2] 2% | inhibition [3] 2% | outcome [5] | outcome [6] | outcome [7] | outcome [8]

COc1ccc(-c2ccc(S(=O)(=O)Nc3cc4c(cc3OC(C)C)CCNCC4)cc2)cc1
active: growth inhibition [4] 86%
inactive: growth inhibition [1] -1% | inhibition [2] 16% | inhibition [3] 3% | outcome [5] | outcome [6] | outcome [7] | outcome [8]

Cn1nc(-c2ccc(NC(=O)Nc3cc(C(F)(F)F)ccc3F)cc2)c2cnc(NCCCCN3CCCC3)nc21
active: growth inhibition [1] 74% | inhibition [2] 88% | growth inhibition [4] 98%
inactive: inhibition [3] -3% | outcome [5] | outcome [6] | outcome [7] | outcome [8]

CCOc1ccc2c(NN=Cc3ccccc3F)cc(C)nc2c1
active: growth inhibition [1] 77% | growth inhibition [4] 101%
inactive: inhibition [2] -1% | inhibition [3] -5% | outcome [5] | outcome [6] | outcome [7] | outcome [8]

COc1cc2nc(-c3ccc(Br)cc3)cc(N)c2cc1OC
active: growth inhibition [1] 69% | inhibition [2] 90% | growth inhibition [4] 98%
inactive: inhibition [3] -3% | outcome [5] | outcome [6] | outcome [7] | outcome [8]

Cc1cc(O)c2c(c1)OC(C)(C)C=C2C1=CCN(Cc2ccccc2)CC1
active: growth inhibition [4] 96%
inactive: growth inhibition [1] 1% | inhibition [2] -2% | inhibition [3] -3% | outcome [5] | outcome [6] | outcome [7] | outcome [8]

O=C(/C=C/c1ccc(Cl)c(Cl)c1)NCCCCCN1CCCN(C(=O)Nc2ccc(Br)cc2)CC1
inactive: growth inhibition [1] -4% | inhibition [2] 38% | inhibition [3] 0% | outcome [5] | outcome [6] | outcome [7] | outcome [8]
active: growth inhibition [4] 99%

CCc1c(C(=O)NC2CCC(N3CCC(c4ccccc4OC)CC3)CC2)[nH]c2ccc(OC)cc12 (stereo not given)
active: growth inhibition [1] 99% | growth inhibition [4] 101%
inactive: inhibition [2] 43% | inhibition [3] -5% | outcome [5] | outcome [6] | outcome [7] | outcome [8]

Cc1cc(-c2cccc(CNC3CCN(C)CC3)c2)ccc1S(=O)(=O)NC1CCC1
inactive: inhibition [2] 33% | inhibition [3] 3% | outcome [5] | outcome [6] | outcome [7] | outcome [8]
active: growth inhibition [1] 96% | growth inhibition [4] 101%

CN1CCN(CCCN(Cc2cccc(-c3ccc(CNCCc4ccccc4)cc3)c2)C(=O)Nc2ccccc2)CC1
active: growth inhibition [1] 91% | inhibition [2] 61% | growth inhibition [4] 100%
inactive: inhibition [3] 3% | outcome [5] | outcome [6] | outcome [7] | outcome [8]

O=C(/C=C/c1ccc(Cl)c(Cl)c1)NCCCCCN1CCCN(C(=O)Nc2ccc(F)c(Cl)c2)CC1
inactive: growth inhibition [1] 0% | inhibition [2] 31% | inhibition [3] 1% | outcome [5] | outcome [6] | outcome [7] | outcome [8]
active: growth inhibition [4] 95%

Cc1nc(-c2cccc(Nc3nccc(NCC(O)c4ccccc4)n3)c2)cs1 (stereo not given)
inactive: inhibition [2] 43% | inhibition [3] 3% | outcome [5] | outcome [6] | outcome [7] | outcome [8]
active: growth inhibition [1] 82% | growth inhibition [4] 99%

COc1ccccc1C(C)NCC(=O)Nc1cc(C(F)(F)F)ccc1Cl (stereo not given)
active: growth inhibition [1] 85% | growth inhibition [4] 97%
inactive: inhibition [2] 4% | inhibition [3] -3% | outcome [5] | outcome [6] | outcome [7] | outcome [8]

CCN(CC)CCN(Cc1ccc(-c2ccc(C(F)(F)F)cc2)cc1)C(=O)Cn1c(SCc2ccc(F)cc2)nc(=O)c2ccccc21
active: growth inhibition [4] 98%
inactive: growth inhibition [1] 48% | inhibition [2] 47% | inhibition [3] 6% | outcome [5] | outcome [6] | outcome [7] | outcome [8]

CCOc1cc2ccccc2cc1CNCCCCCCNCc1cc2ccccc2cc1OCC
active: growth inhibition [1] 76% | inhibition [2] 99% | growth inhibition [4] 101%
inactive: inhibition [3] 2% | outcome [5] | outcome [6] | outcome [7] | outcome [8]

CC(C)(C)c1ccc(NC(=O)c2cccc(CN3CCCN(Cc4ccsc4)CC3)c2)cc1
inactive: growth inhibition [1] 3% | inhibition [2] 33% | inhibition [3] -4% | outcome [5] | outcome [6] | outcome [7] | outcome [8]
active: growth inhibition [4] 96%

CC(C)[C@H](NC(=O)c1ccc(O)c(-c2ccc(Cl)c(Cl)c2)c1)C(=O)NC1CCCCCC1
active: growth inhibition [1] 99% | growth inhibition [4] 99%
inactive: inhibition [2] -4% | inhibition [3] -2% | outcome [5] | outcome [6] | outcome [7] | outcome [8]

O=C(/C=C/c1ccc(Cl)c(Cl)c1)NC1CCN(Cc2cccc(O)c2)CC1
active: growth inhibition [4] 94%
inactive: growth inhibition [1] -1% | inhibition [2] -3% | inhibition [3] -1% | outcome [5] | outcome [6] | outcome [7] | outcome [8]

Brc1ccc(C=NNc2nc3ccccc3[nH]2)cc1
inactive: inhibition [2] -3% | inhibition [3] 0% | outcome [5] | outcome [6] | outcome [7] | outcome [8]
active: growth inhibition [1] 90% | growth inhibition [4] 102%

O=C(NC1CCN(CC2(c3ccc(Cl)cc3)CCCCC2)CC1)c1ccn[nH]1
inactive: inhibition [2] -3% | inhibition [3] 4% | outcome [5] | outcome [6] | outcome [7] | outcome [8]
active: growth inhibition [1] 96% | growth inhibition [4] 98%

COc1ccc(CNc2nc(Nc3cccc(C#N)c3)nc(Nc3cccc(C#N)c3)n2)cc1Cl
active: growth inhibition [1] 83% | growth inhibition [4] 101%
inactive: inhibition [2] -4% | inhibition [3] 4% | outcome [5] | outcome [6] | outcome [7] | outcome [8]

CCN1CCCC(Nc2ccnc3cc4ccccc4cc23)C1 (stereo not given)
active: growth inhibition [1] 100% | growth inhibition [4] 101%
inactive: inhibition [2] 38% | inhibition [3] 2% | outcome [5] | outcome [6] | outcome [7] | outcome [8]

Cc1cc(NN=Cc2ccc([N+](=O)[O-])cc2)c2ccc(F)cc2n1
active: growth inhibition [4] 101%
inactive: growth inhibition [1] 22% | inhibition [2] -3% | inhibition [3] 0% | outcome [5] | outcome [6] | outcome [7] | outcome [8]

Cc1cc(NC(=O)c2coc3cc(F)c(N4C[C@@H](C)N(C)[C@@H](C)C4)cc23)ccc1-n1ccnc1
inactive: growth inhibition [1] 42% | inhibition [2] -9% | inhibition [3] -3% | outcome [5] | outcome [6] | outcome [7] | outcome [8]
active: growth inhibition [4] 96%

Cc1cccc2[nH]c(-c3ccc(-c4ccc(NC(=O)Nc5ccc(F)c(F)c5F)cc4)cc3)nc12
active: growth inhibition [1] 97% | inhibition [2] 51% | growth inhibition [4] 100%
inactive: inhibition [3] -1% | outcome [5] | outcome [6] | outcome [7] | outcome [8]

COc1ccc(CNCc2ccc(F)cc2)cc1-c1cccc(S(=O)(=O)NCCN2CCCC2)c1
inactive: inhibition [2] 43% | inhibition [3] -3% | outcome [5] | outcome [6] | outcome [7] | outcome [8]
active: growth inhibition [1] 54% | growth inhibition [4] 101%

CCOC(=O)c1ccc(NC(=O)N[C@@H](Cc2ccccc2)C(=O)NC2CCN(Cc3ccc(OCCCN(C)C)cc3)C2)cc1 (stereo not given in full)
inactive: growth inhibition [1] 8% | inhibition [2] 5% | inhibition [3] 0% | outcome [5] | outcome [6] | outcome [7] | outcome [8]
active: growth inhibition [4] 91%

O=C1COC2(CN1CC1CCN(Cc3ccc(O)c(Cl)c3)C1)c1ccccc1-c1ccccc12 (stereo not given)
inactive: inhibition [2] 6% | inhibition [3] 1% | outcome [5] | outcome [6] | outcome [7] | outcome [8]
active: growth inhibition [1] 50% | growth inhibition [4] 93%
